# Hits are enriched below; roughly 1.7% of the tested compounds scored in any of these assays.
# IDH1 R132H inh: qHTS for Inhibitors of mutant isocitrate dehydrogenase 1 (IDH1): qHTS. 0.093% of 390,000 active. IDH1-R132H enzyme, NADPH consumption, diaphorase/resazurin fluorescence. Potency, µM (doses to about 76.6 µM), for inactives: at the highest dose activity change, negative = inhibition, actives largely listed as inhibitors. Isocitrate dehydrogenase [NADP] cytoplasmic (Homo sapiens), O75874; note: potency is the fitted concentration of half-maximal effect; % is set by controls: 0 for no effect and ±100 for the full control effect; nearly all actives have a fitted effect of over 65% in size
#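 IDH1-R132H (0.5 ug/mL) preincubated 30 min with compound, then NADPH (0.016 mM) and alpha-KG (2 mM) added; 80 min at RT, pH 7.5. Remaining NADPH coupled via diaphorase/resazurin to fluorescence (540/590 nm); concentration-response curves normalized to no-enzyme control.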
# TrxR1 substrate: qHTS Assay for Substrates of Mammalian Selenoprotein Thioredoxin Reductase 1 (TrxR1): qHTS | 0.01% of 390,000 active | Thioredoxin reductase 1, cytoplasmic (Rattus norvegicus), O89049 | purified TrxR1 substrate turnover, NADPH consumption readout | Potency, µM (titrated, usually from 114 µM), without a hit: at the highest dose activity change, negative = substrate turnover; note: potency is the fitted concentration of half-maximal effect; % is set by controls: 0 for no effect and ±100 for the full control effect; nearly all actives have a fitted effect of over 50% in size
#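 Rat TrxR1, dispensed at 90 nM, was prereduced with 400 uM NADPH (final) for 5 min at ~22 deg C, then incubated with compound 15 min before 400 uM selenite. A first-read NADPH fluorescence drop versus no-compound background flagged substrates.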
# 12-LOX inh: Primary qHTS assay for inhibitors of human arachidonate 12S-lipoxygenase (ALOX12): Round 2; purified 12hLO, xylenol orange hydroperoxide absorbance; Potency, µM (highest dose often 108 µM), for inactives: at the highest dose activity change, negative = inhibition, actives largely listed as inhibitors; 1.1% of 580,000 active; note: potency is the fitted concentration of half-maximal effect; % is set by controls: 0 for no effect and ±100 for the full control effect
# Target sequence (P18054 whole entry, looked up): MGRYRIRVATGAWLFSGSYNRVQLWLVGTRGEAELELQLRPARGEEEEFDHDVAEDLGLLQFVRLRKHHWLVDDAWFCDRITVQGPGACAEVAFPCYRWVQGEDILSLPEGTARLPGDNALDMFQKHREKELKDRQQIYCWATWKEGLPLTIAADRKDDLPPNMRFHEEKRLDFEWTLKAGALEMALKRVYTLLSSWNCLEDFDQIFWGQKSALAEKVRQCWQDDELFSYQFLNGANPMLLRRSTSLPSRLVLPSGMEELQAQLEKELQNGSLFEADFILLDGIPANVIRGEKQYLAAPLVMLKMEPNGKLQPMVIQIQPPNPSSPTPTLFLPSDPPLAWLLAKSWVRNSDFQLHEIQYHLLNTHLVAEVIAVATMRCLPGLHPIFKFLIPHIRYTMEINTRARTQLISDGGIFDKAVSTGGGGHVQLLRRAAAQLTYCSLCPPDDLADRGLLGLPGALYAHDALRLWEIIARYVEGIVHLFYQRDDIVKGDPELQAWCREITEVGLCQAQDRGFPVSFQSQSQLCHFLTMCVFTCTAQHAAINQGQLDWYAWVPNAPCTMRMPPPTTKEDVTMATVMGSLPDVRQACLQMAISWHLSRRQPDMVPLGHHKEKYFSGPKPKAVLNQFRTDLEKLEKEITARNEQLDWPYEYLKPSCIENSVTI
#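 Purified human 12hLO (150 nM final) in 25 mM Hepes, 0.01% Triton X-100, pH 7.0 was preincubated 15 min at room temperature with compound. Then 40 uM arachidonic acid was added, 30 min. Hydroperoxide was read by Fe-XO absorbance ratio 573/405 nm.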
# rTrxR1 inhibitor: qHTS Assay for Inhibitors of Mammalian Selenoprotein Thioredoxin Reductase 1 (TrxR1): qHTS; Thioredoxin reductase 1, cytoplasmic (Rattus norvegicus), O89049; recombinant rTrxR1, NADPH fluorescence consumption, selenite substrate; Potency, µM (highest dose often 114 µM), for inactives: top-dose activity change, negative = inhibition, most hits filed as inhibitors; 1% of 390,000 active; note: potency is the fitted concentration of half-maximal effect; % is set by controls: 0 for no effect and ±100 for the full control effect; nearly all actives have a fitted effect of over 65% in size
#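 Rat TrxR1 (90 nM in the dispensed reagent) was pre-reduced with 400 uM NADPH for 5 min at room temperature, then incubated with compound for 15 min. After 400 uM selenite was added, NADPH fluorescence (Ex 340/Em 450 nm) was followed for 8 min.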
# Glioma ERSR ind: qHTS for Inducers of the Endoplasmic Reticulum Stress Response (ERSR) in Human Glioma: qHTS | 0.02% of 420,000 active | U87-MG GRP78 promoter luciferase reporter, 16 h | Potency, µM, without a hit: at the top dose activation, hits mostly activators | AID 602332, 2012; note: potency is the fitted concentration of half-maximal effect; series mostly up to about 76 µM; % of control where 0% means no effect; nearly all actives have a fitted effect of over 35% in size
#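 ERSR induction read as luciferase luminescence (Bright-Glo, 10 min at room temperature) in stably transfected human U87-MG glioma cells exposed to compounds for 16 h, using GRP78 as sensor.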
# Anesthetic bind: qHTS Assay for Identification of Novel General Anesthetics | Potency, µM (doses to about 77.5 µM), for inactives: at the top dose activity change, negative = displacement, hits mostly inhibitors | 0.074% of 350,000 active | apoferritin/1-aminoanthracene competitive binding, fluorescence | Ferritin light chain (Equus caballus), P02791; note: potency is the fitted concentration of half-maximal effect; % is set by controls: 0 for no effect and ±100 for the full control effect; nearly all actives have a fitted effect of over 20% in size
#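 In PBS, apoferritin at 10 uM is loaded with 1-AMA from a 50% saturated solution. After 10 min of compound exposure at ambient temperature, reduced 535 nm fluorescence indicates probe displacement.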
# IDH1 autofl: qHTS for Inhibitors of mutant isocitrate dehydrogenase 1 (IDH1): Cherrypicks Autofluorescence Interference. shares compounds with IDH1 R132H inh. Resorufin detection reagent fluorescence interference, cell-free. inhibition of signal, % at 51.2 µM. 750 tested, under 10 active;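 note: 0% = wells with normal resorufin and full inhibition = wells lacking resorufin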
# IDH1 WT: qHTS for Inhibitors of mutant isocitrate dehydrogenase 1 (IDH1): Cherrypicks in WT IDH1 | shares compounds with IDH1 R132H inh | Potency, µM (titrated, usually from 115 µM), for inactives: at the top dose activity change, negative = inhibition, hits mostly inhibitors | WT IDH1 enzyme, NADPH diaphorase/resazurin fluorescence | 9% of 750 active;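 note: potency is the fitted concentration of half-maximal effect; 0% = full WT IDH1 enzyme control and full inhibition = no enzyme wells; nearly all actives have a fitted effect of over 55% in size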
# mIDH1 confirm: qHTS for Inhibitors of mutant isocitrate dehydrogenase 1 (IDH1): Confirmation of Cherrypicks; shares compounds with IDH1 R132H inh; IDH1 R132H enzyme, NADPH diaphorase/resazurin fluorescence; Potency, µM (highest dose often 76.6 µM), without a hit: at the highest dose activity change, negative = inhibition, usual class: inhibitors; 83% of 750 active; note: potency is the fitted concentration of half-maximal effect; nearly all actives have a fitted effect of over 50% in size
# Starred values were filed as active, the others as inactive; ? = inconclusive; . = no result given; [ ] = dose if it differs, or a comment. Calls come from the whole dose curve; as a rule, active = well fitted curve in the direction sought with a large enough effect; inconclusive = small, poorly fitted or top-dose-only effect, or another doubt; inactive = no such curve, though single readings can be large; an effect the other way counts as inactive or inconclusive.
SMILES,IDH1 R132H inh,TrxR1 substrate,12-LOX inh,rTrxR1 inhibitor,Glioma ERSR ind,Anesthetic bind,IDH1 autofl,IDH1 WT,mIDH1 confirm
N=C(N)c1ccc(COc2ccccc2)cc1,.,.,-1%,.,.,.,.,.,.
COc1ccc(Cn2cc(COC(=O)Nc3ccc(F)cc3)nn2)cc1,.,.,11%,.,.,.,.,.,.
O=C1c2[nH]nc(-c3ccccc3O)c2C(c2cccc(Cl)c2)N1Cc1cccnc1 (centres undefined),?,-4%,-7%,9%,1%,?,2,2%,28µM*
c1ccc(-c2cc(-c3nnc4n3N=C(c3ccc5ccccc5c3)CS4)[nH]n2)cc1,12µM*,-6%,7%,7%,1%,-3%,-1,-10%,7.1µM*
Cc1ccc(S(=O)(=O)Cn2nnnc2C(CC(C)C)N2CCN(C(=O)c3ccco3)CC2)cc1 (centres undefined),-2%,-1%,-27%,-13%,-3%,-8%,.,.,.
CCCCCCCCCNS(=O)(=O)CCC,.,.,16%,.,.,.,.,.,.
COc1cc(C2c3c(-c4cc(Cl)c(C)cc4O)n[nH]c3C(=O)N2Cc2cccnc2)ccc1O (centres undefined),?,-2%,-7%,2%,-3%,?,-1,-3%,45µM*
COc1ccc(N2C(=O)CCSC23C(=O)N(Cc2ccc(F)cc2)c2ccccc23)cc1 (centres undefined),32µM*,-7%,-14%,8%,2%,-8%,-2,-19%,35µM*
Brc1ccc(-c2csc(NNC3=NCCCCC3)n2)cc1,26µM*,-6%,?,10%,7%,-19%,2,38%,?
S=C(Nc1cccc2ccccc12)NC1CCCCC1,?,-11%[57.1 µM],45µM*,-15%[57.1 µM],7%,?,-1,?,5%
COCC(=O)N1CC(C(=O)NC2CCCCC2)C2(CCOCC2)C1 (centres undefined),.,.,49%,.,.,.,.,.,.
Cc1ccc(NC(=O)C2CCCC2)cc1Cl,0%,1%,250%,7%,5%,.,.,.,.
O=C(Nn1c(C2CCCCC2)nc2ccccc2c1=O)c1ccc([N+](=O)[O-])cc1,?,-1%[57.1 µM],-7%,-9%[57.1 µM],-5%,-3%,6,1%,-30%
